Drawing on the supplement of paper PMC12819154, “High-throughput peptide-centric local stability assay extends protein–ligand identification to membrane proteins, tissues and bacteria” (Nature Structural & Molecular Biology, 2025), this text covers log2 fold change for 40 targets.
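Further: lysate desalted by size exclusion to strip endogenous ATP, peptide intensities built from DIA-NN precursor signals, and peptides missing any value discarded before comparison.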

Compound in the assay: Nc1ncnc2c1ncn2[C@@H]1O[C@H](COP(=O)(O)OP(=O)(O)OP(=O)(O)O)[C@@H](O)[C@H]1O [adenosine 5'-triphosphate]
Kind of assay: log2 fold change of tryptic peptide abundance, ligand vs vehicle (limited proteolysis) (log2 ratio); higher = more trypsin-susceptible (destabilized). To be noted: ligand concentration: 5 mM; sample: E. coli desalted lysate; replicate design: treated before aliquoting. As for the experimental part: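 HT-PELSA: desalted E. coli K-12 BW25113 lysate (with 12 mM MgCl2) incubated with 5 mM ATP (pH 7) or water for 30 min at 25 C, then a 4 min trypsin pulse at 22 C. Peptides were quantified by DIA-MS (4 replicates). Value is the peptide log2 fold change (treated/control); negative = stabilized. Scale: negative = ligand-stabilized region.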
Consider “UniProt P27249 (peptide sequence: VEDLFIIATADRR, peptide start residue: 854)”, for which the log2 fold change worked out at 0.328.
With “UniProt P27241 (peptide sequence: YTIVNVDVYEHASKEDK, peptide start residue: 90)”, the log2 fold change was -0.487.
Consider “UniProt P33570 (peptide sequence: AGKEEAHGAPLGEEEVALAR, peptide start residue: 254)”, for which the log2 fold change was -0.289.
On to “UniProt P42589 (peptide sequence: TVVVLCNLQK, peptide start residue: 62)”, for which the log2 fold change was -0.415.
Next, “UniProt P08194 (peptide sequence: AEQELTAK, peptide start residue: 235)”: -0.739.
Next, “UniProt P27298 (peptide sequence: DGDHYATLNTAQK, peptide start residue: 115)”: 1.13.
“UniProt P77783 (peptide sequence: MNHPDRLK, peptide start residue: 109)”: the log2 fold change was -0.483.
Next, “UniProt P03007 (peptide sequence: VTDSLAVAR, peptide start residue: 127)”: 0.313; “UniProt P38051 (peptide sequence: QAQQLGEWLMADDKNQR, peptide start residue: 267)”: -0.448.
Consider “UniProt P30015 (peptide sequence: TGDTPAQER, peptide start residue: 132)”, for which the log2 fold change is -2.26.
As to “UniProt P0AC84 (peptide sequence: QINVFLR, peptide start residue: 212)”, the log2 fold change stood at 0.46.
Next, “UniProt P37744 (peptide sequence: KGFIDVEQVRK, peptide start residue: 261)”: -0.836; “UniProt P37902 (peptide sequence: ALFKEPNDKALN, peptide start residue: 291)”: 1.12; “UniProt P04693 (peptide sequence: HAIAPLLFGADHPVLKQQR, peptide start residue: 77)”: 0.961.
Consider “UniProt P27240 (peptide sequence: IKDLVVFTDENNSK, peptide start residue: 7)”, for which the log2 fold change was -0.431.
Regarding “UniProt P32157 (peptide sequence: YPVDVYTGK, peptide start residue: 3)”, the log2 fold change is -0.765.
Then “UniProt P27278 (peptide sequence: TFMSISGAQIR, peptide start residue: 202)”, with -2.94; and “UniProt P76034 (peptide sequence: DAPCEVILLGGVYQKK, peptide start residue: 127)”, with -0.81; and “UniProt P37051 (peptide sequence: TICPDQK, peptide start residue: 11)”, with -0.377.
Consider “UniProt P39310 (peptide sequence: VWHAPDNFR, peptide start residue: 14)”, for which the log2 fold change is -0.8.
Next, “UniProt P39364 (peptide sequence: IIGQLMSDIR, peptide start residue: 82)”: -0.915; “UniProt P31060 (peptide sequence: ALAGELPLLKGER, peptide start residue: 48)”: -1.32.
Next, “UniProt P77148 (peptide sequence: ILLGEYFR, peptide start residue: 100)”: -0.452; “UniProt P77399 (peptide sequence: TQGNYPATER, peptide start residue: 240)”: -0.418.
For the target “UniProt P05055 (peptide sequence: GDISEFAPR, peptide start residue: 546)”, the log2 fold change is -0.643.
Next, “UniProt P0C0T5 (peptide sequence: WTSAQLLRPQALDLVSR, peptide start residue: 130)”: 0.388.
Then “UniProt P77433 (peptide sequence: GEFLNNVAQALGRPLR, peptide start residue: 5)”, with 0.243; and “UniProt P27848 (peptide sequence: GHALEAVAK, peptide start residue: 192)”, with 0.631.
Next, “UniProt P77766 (peptide sequence: LAQGGAVTR, peptide start residue: 133)”: -0.418; “UniProt P77202 (peptide sequence: TLNIIMGNK, peptide start residue: 240)”: 0.511.
As for “MurD (peptide sequence: YLNGDNVR, peptide start residue: 359) (UniProt P14900)”, the log2 fold change was -1.33.
Next, “UniProt P27550 (peptide sequence: IAEAAVVGIPHNIK, peptide start residue: 542)”: -2.61; “UniProt P15254 (peptide sequence: QALIDANLR, peptide start residue: 169)”: -0.778.
As to “UniProt P08390 (peptide sequence: AVDALAGQSAK, peptide start residue: 168)”, the log2 fold change amounted to 0.237.
Next, “UniProt P36999 (peptide sequence: RYPQVTFCVASSHR, peptide start residue: 128)”: -0.656; “UniProt P11454 (peptide sequence: IELGEIDR, peptide start residue: 867)”: -1.19; “UniProt P76043 (peptide sequence: ACSEPNPDYPR, peptide start residue: 284)”: -1.41.
Regarding “UniProt P46889 (peptide sequence: FRDNPSPLTVVLGK, peptide start residue: 957)”, the log2 fold change is -1.51.
Next, “UniProt P11446 (peptide sequence: GAAAQAVQCANIR, peptide start residue: 312)”: -0.854; “UniProt P02925 (peptide sequence: IAGDYIAKK, peptide start residue: 136)”: 1.27.
